Source: the supplement of paper PMC13380429

What was measured:
[1] = system: Vero E6 infected with SARS-CoV-2; experiment: morphology score (similarity to uninfected cells); higher = more like uninfected cells; conditions: 24 h
[2] = system: Vero E6 infected with SARS-CoV-2; experiment: SARS-CoV-2 infection rate relative to infected DMSO; higher = more infection, active = 60 or less; conditions: 24 h

| SMILES | morphology score [1] | SARS-CoV-2 infection rate [2] |
| --- | --- | --- |
| CN(C)CCOC1=Cc2ccccc2Sc2ccc(Cl)cc21 [zotepine] (0.833333 µM) | 0.061 | 106% (inactive) |
| Cn1cc(-c2ccncc2)c(-c2ccc(OCc3ccc4ccccc4n3)cc2)n1 (10 µM) | 0.927 | 8% (active) |
| Nc1ccn([C@H]2C[C@H](O)[C@@H](CO)O2)c(=O)n1 [torcitabine] (10 µM) | -0.00729 | 108% (inactive) |
| O=C(NCCN1CCCCC1)c1ccc(I)cc1 [N-[2-(piperidinylamino)ethyl]-4-iodobenzamide] (10 µM) | 0.317 | 91.5% (inactive) |
| Cc1cc(C(=CNc2ccc(Cl)cc2)C(=O)Nc2ccc(Cl)cc2)on1 (10 µM) | 0.005 | 103% (inactive) |
| COc1cnc(NS(=O)(=O)c2ccc(N)cc2)nc1 [sulfameter] (10 µM) | 0.131 | 111% (inactive) |
| O=C(O)CC/C=C\C[C@@H]1CO[C@H](c2ccccc2Cl)O[C@@H]1c1ccccc1O (racemic) (10 µM) | -0.000999 | 106% (inactive) |
| CN1CCN(Cc2ccc(Nc3ncc(Cl)c(Nc4ccccc4S(=O)(=O)N(C)C)n3)cc2)CC1 (10 µM) | -0.145 | 120% (inactive) |
| COc1ccc(Nc2nccc(NCCO)n2)cc1 [cardiogenol-C] (10 µM) | 0.0849 | 100% (inactive) |
| CCc1ccc2c(-c3cccc(Cl)c3)nc(=O)n(CC)c2n1 (10 µM) | 0.375 | 100% (inactive) |
| COc1ccc(C(=O)/C(Cc2cc(OC)c(OC)c(OC)c2)=C(\C(=O)O)c2ccc3c(c2)OCO3)cc1 (10 µM) | 0.489 | 69% (inactive) |
| O=C(C1CCCCC1)N1CC(=O)N2CCc3ccccc3C2C1 (stereo not drawn) [praziquantel] (10 µM) | 0.151 | 106% (inactive) |
| C[C@@H](O)[C@H]1C(=O)N2C(C(=O)O)=C([C@H]3CCCO3)S[C@H]12 [faropenem] (10 µM) | 0.121 | 92.5% (inactive) |
| OB1OCc2cc(F)ccc21 [tavaborole] (10 µM) | 0.00492 | 108% (inactive) |
| CC(C)[C@@H]1CC[C@@H](C)C[C@H]1O [levomenthol] (10 µM) | -0.181 | 108% (inactive) |
| Cn1c(=O)c2c(ncn2CC(=O)Nc2ccc(-c3ccccc3)nn2)n(C)c1=O (10 µM) | 0.382 | 80.5% (inactive) |
| N[C@H]1CC[C@H](N[C@@H]2C[C@H]2c2ccccc2)CC1 (10 µM) | 0.432 | 79.5% (inactive) |
| CCN(CC)C(=O)Nc1ccc(OCC(O)CNC(C)(C)C)c(C(C)=O)c1 (stereo not drawn) [celiprolol] (10 µM) | 0.118 | 96.5% (inactive) |
| COc1ccc2[nH]c([S+]([O-])Cc3ncc(C)c(OC)c3C)nc2n1 (stereo not drawn) [tenatoprazole] (10 µM) | 0.162 | 105% (inactive) |
| CC#C[C@]1(O)CC[C@H]2[C@@H]3CCC4=CC(=O)CCC4=C3[C@@H](c3ccc(N(C)C)cc3)C[C@@]21C [mifepristone] (10 µM) | 0.443 | 65.5% (inactive) |

| SMILES | morphology score [1] | SARS-CoV-2 infection rate [2] |
| --- | --- | --- |
| CCNC(=O)[C@H]1O[C@@H](n2cnc3c(N)ncnc32)[C@H](O)[C@@H]1O (10 µM) | 0.184 | 92% (inactive) |
| CC(ONC(=O)c1cc(C(F)(F)F)cc(C(F)(F)F)c1)C(=O)Nc1ccc(Cl)cc1 (stereo not drawn) (10 µM) | 0.227 | 89.5% (inactive) |
| CCCCNc1nc(N)c2[nH]c(=O)n(Cc3ccc(OCCN(C)C)nc3)c2n1 (10 µM) | 0.0113 | 103% (inactive) |
| CC[C@H]1OC(=O)C[C@@H](O)[C@H](C)[C@@H](O[C@@H]2O[C@H](C)C[C@H](N(C)C)[C@H]2O)[C@@H](CC=O)C[C@@H](C)C(=O)/C=C/[C@]2(C)O[C@H]2[C@@H]1C [rosamicin] (10 µM) | 0.129 | 96% (inactive) |
| Cc1c(Cc2ccc3ccccc3n2)c2cc(F)ccc2n1CC(=O)O (10 µM) | 0.0108 | 102% (inactive) |
| COc1ccc2cc(-c3nc(-c4ccc([S+](C)[O-])cc4)[nH]c3-c3ccncc3)ccc2c1 (stereo not drawn) [tie2-kinase-inhibitor] (10 µM) | 0.619 | 72.5% (inactive) |
| CC(C)c1cc2c(cc1S(=O)(=O)O)[C@@]1(C)CCC[C@@](C)(C(=O)O)[C@@H]1CC2 [ecabet] (10 µM) | 0.0527 | 102% (inactive) |
| C=C1/C(=C\C=C2/CCC[C@]3(C)[C@@H]([C@H](C)CCCC(C)C)CC[C@@H]23)C[C@@H](O)C[C@@H]1O [alfacalcidol] (10 µM) | 0.0852 | 98% (inactive) |
| COc1cc(CCc2cc(NC(=O)c3ccc(N4CC(C)NC(C)C4)cc3)n[nH]2)cc(OC)c1 (stereo not drawn) (10 µM) | 0.373 | 79.5% (inactive) |
| COc1ccc2cc3[n+](cc2c1OC)CCc1cc2c(cc1-3)OCO2 [berberine] (10 µM) | 0.0605 | 98% (inactive) |
| CC(C)NNC(=O)c1ccncc1 [iproniazid] (10 µM) | 0.0745 | 108% (inactive) |
| Nc1n[nH]c2nc3ccccc3nc12 [CDK1-5-inhibitor] (10 µM) | -0.113 | 112% (inactive) |
| COc1ccc([C@@H]2CC(=O)c3c(O)cc(O[C@@H]4O[C@H](CO[C@@H]5O[C@@H](C)[C@H](O)[C@@H](O)[C@H]5O)[C@@H](O)[C@H](O)[C@H]4O)cc3O2)cc1O [hesperidin] (10 µM) | -0.132 | 108% (inactive) |
| O=C(NNC(=O)c1ccc(CNS(=O)(=O)c2ccc(F)c(Cl)c2)cc1)c1ccccc1 (10 µM) | -0.0845 | 114% (inactive) |
| COc1cc2c(cc1OC)C1CC(=O)C(CC(C)C)CN1CC2 (stereo not drawn) [tetrabenazine] (10 µM) | 0.159 | 102% (inactive) |
| COc1ccccc1OCC(O)COC(N)=O (stereo not drawn) [methocarbamol] (10 µM) | 0.0924 | 100% (inactive) |
| CC(=O)CCCCn1c(=O)c2c(ncn2C)n(C)c1=O [pentoxifylline] (10 µM) | 0.0323 | 104% (inactive) |
| CCOP(=S)(OCC)Oc1cc(C)nc(C(C)C)n1 [dimpylate] (10 µM) | -0.0379 | 116% (inactive) |
| CCCCOc1nc(N)c2c(n1)N(Cc1cccc(CN3CCCC3)c1)CC(=O)N2 (10 µM) | -0.135 | 106% (inactive) |
| CCN(CC)CCCC(C)Nc1ccnc2cc(Cl)ccc12 (stereo not drawn) [chloroquine] (10 µM) | 0.554 | 57.5% (active) |

| SMILES | morphology score [1] | SARS-CoV-2 infection rate [2] |
| --- | --- | --- |
| COc1ccc(CN2C(=O)C(=O)c3cc(OC(F)(F)F)ccc32)cc1 (0.833333 µM) | 0.0284 | 102% (inactive) |
| Cc1cc(C)c2c(c1)[C@@H](N(Cc1cc(C(F)(F)F)cc(C(F)(F)F)c1)c1nnn(C)n1)CCCN2C[C@H]1CC[C@H](C(=O)O)CC1 [evacetrapib] (10 µM) | 0.0498 | 97% (inactive) |
| CC(C)(C)C(=O)OCOC(=O)[C@@H]1N2C(=O)[C@@H](/N=C/N3CCCCCC3)[C@H]2SC1(C)C [pivmecillinam] (10 µM) | -0.0287 | 99% (inactive) |
| Cc1cc(C(=O)Nc2nc3cccc(Cl)c3n2[C@@H]2CCCCN(C(=O)/C=C/CN(C)C)C2)ccn1 (0.833333 µM) | -0.2 | 110% (inactive) |
| Nc1ccn(C[C@@H](CO)OCP(=O)(O)O)c(=O)n1 [cidofovir] (10 µM) | 0.0279 | 108% (inactive) |
| CC(C)(C)OC(=O)N[C@H]1CCCCC/C=C\[C@@H]2C[C@@]2(C(=O)NS(=O)(=O)C2CC2)NC(=O)[C@@H]2C[C@@H](OC(=O)N3Cc4cccc(F)c4C3)CN2C1=O [danoprevir] (10 µM) | -0.0154 | 114% (inactive) |
| Cc1c(F)cc(C(=O)NC2CC2)cc1-c1ccc(C(=O)NCC(C)(C)C)cn1 [losmapimod] (10 µM) | 0.0455 | 98.5% (inactive) |
| O=C(NCCCN1CCC2(CC1)OCc1ccccc12)[C@H]1CCCN1Cc1ccccc1 (10 µM) | 0.505 | 63.5% (inactive) |
| CCn1c(=O)c(-c2ccc(Cl)cc2Cl)cc2cnc(Nc3ccc(N4CCNCC4)c(F)c3)nc21 (0.833333 µM) | 0.097 | 106% (inactive) |
| CS(=O)(=O)c1ccc(-c2cnc(NCc3ccco3)n3cnnc23)cc1 (10 µM) | 0.197 | 83% (inactive) |
| Cc1ccc(-c2ccc(C)cn2)nc1 [abametapir] (10 µM) | 0.0247 | 106% (inactive) |
| CC(C)(C)C[C@@H]1N[C@@H](C(=O)N[C@H]2CC[C@H](O)CC2)[C@H](c2cccc(Cl)c2F)[C@]12C(=O)Nc1cc(Cl)ccc12 (10 µM) | -0.042 | 113% (inactive) |
| COc1ccc(CCN(C)CCCC(C#N)(c2cc(OC)c(OC)c(OC)c2)C(C)C)cc1OC (stereo not drawn) [gallopamil] (10 µM) | 0.176 | 98% (inactive) |
| CN(C)CCCC1(c2ccc(F)cc2)OCc2cc(C#N)ccc21 (stereo not drawn) [citalopram] (10 µM) | -0.167 | 107% (inactive) |
| CCCCN1[C@@H]2CC[C@H]1C[C@@H](OC(c1ccc(F)cc1)c1ccc(F)cc1)C2 (0.833333 µM) | 0.0455 | 86% (inactive) |
| COc1c(OCCCN2CCOCC2)ccc2c1N=C(NC(=O)c1cnc(N)nc1)N1CCN=C21 [copanlisib] (0.833333 µM) | -0.0397 | 34% (active) |
| CCO[C@@H](Cc1ccc(OCCn2c(C)ccc2-c2ccc(SC)cc2)cc1)C(=O)O [saroglitazar] (10 µM) | 0.336 | 92% (inactive) |
| CN[C@@H]1[C@H](O)[C@H](NC)[C@H]2O[C@@]3(O)C(=O)C[C@@H](C)O[C@H]3O[C@@H]2[C@H]1O [spectinomycin] (0.833333 µM) | 0.0353 | 102% (inactive) |
| O=C1NC(=O)/C(=C/c2ccc3nccc(-c4ccncc4)c3c2)S1 (0.833333 µM) | 0.151 | 108% (inactive) |
